# Test results from the supplement of paper PMC6555819.
# Key:
# Assay in all cases: PBM binding z-score (relative to random genomic background probes); higher = stronger binding; sequences stand for … in GC…GCGATTGACAGCGTAGAATGAAGG
# [1] = test system: PPARg:RXRa DBDmut IVT, anti-RXR (DBD mutation: RXRa K156A/R161A, NR concentration 270 nM, RXRa partner concentration 90 nM)
# Outline: (§1)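 Ligand-free nuclear receptor dimers were applied to custom Agilent 4×180K protein-binding microarrays whose double-stranded probes carried direct-repeat seeds, single-nucleotide variants, half-site ablations and random human genomic background sequences in 34-nt variable regions. Incubation lasted 1 h. Binding z-scores were computed against the random background probes from regression-normalized fluorescence.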
# [2] = test system: PPARg:RXRa IVT, anti-PPARg (NR concentration 270 nM, RXRa partner concentration 90 nM)
# Outline: as §1
# [3] = test system: PPARg DBDmut:RXRa IVT, anti-PPARg (DBD mutation: PPARg1 K132A/R137A, NR concentration 270 nM, RXRa partner concentration 90 nM)
# Outline: as §1
# [4] = test system: PPARg DBDmut IVT, anti-PPARg (DBD mutation: PPARg1 K132A/R137A, NR concentration 270 nM)
# Outline: as §1
# [5] = test system: PPARg homodimer (NR concentration 180 nM)
# Outline: as §1
# [6] = test system: PXR:RXRa (NR concentration 270 nM, RXRa partner concentration 90 nM)
# Outline: as §1
# [7] = test system: PXR homodimer (NR concentration 270 nM)
# Outline: as §1
# [8] = test system: RARa:RXR (NR concentration 270 nM, RXRa partner concentration 90 nM)
# Outline: as §1
# [9] = test system: RARa homodimer (NR concentration 270 nM)
# Outline: as §1
# [10] = test system: RARb:RXRa (NR concentration 270 nM, RXRa partner concentration 90 nM)
# Outline: as §1
Sequence,PBM binding z-score [1],PBM binding z-score [2],PBM binding z-score [3],PBM binding z-score [4],PBM binding z-score [5],PBM binding z-score [6],PBM binding z-score [7],PBM binding z-score [8],PBM binding z-score [9],PBM binding z-score [10]
TATACAGGATCAAAGGCCAGAGTACGAATGTCGA,0.256,1.03,0.156,0.991,1.27,0.0724,0.338,0.0923,0.389,0.997
TCATATAGGTTAAGGTGAAAGTCGAACGATATGA,4.9,4.89,1.69,1.29,1.49,1.04,-0.203,2.19,0.984,2.49
GCTTACGGGTCAAAGGTTATGGCATGAATAGAAT,5.17,5.79,1.49,1.1,3.11,6.13,0.477,8.41,1.41,4.56
TAGCCTCGGTCATTGGGCCAGTATAGTACGCATC,0.608,1.16,-0.424,-0.786,-0.222,-0.491,-0.977,-0.492,-0.437,2.33
CACACTAGGTCAAAGGTCAAAGTCGAGCCAACCA,8.09,8.84,5.62,4.09,7.33,7.4,2.74,9.26,4.38,5.87
CTTAGTTGGTCAGGAGGTCACACACCGGATATGA,3.35,4.3,1.44,1.09,3.81,4.37,1.79,4.74,3.28,3.83
CGTCGAAGGTCAATGCTAGGTCAGTGAAAGCATT,2.56,3.93,-0.174,-1.09,4.55,4.73,0.726,6.43,0.867,5.19
CCTACTGGGCGATTCAGAGGTCATTGATCATATG,1.07,1.23,-1.35,-0.572,1.38,4.37,1.7,4.25,0.31,2.53
CGTCCAAGGTAAATGCTAGGTCAGTGAAAGCATT,0.714,0.881,-1.05,-0.95,0.424,0.128,-0.305,0.803,-0.343,1.61
CTAACTAGGTCAAGGTCAAAGTCGGTTTGTGCCA,8.82,8.88,2.1,2.34,2.99,5.04,1.89,4.65,0.786,5
CAAACTAGGTCAAAGGTCAAACTCGAGCCAACCA,8.72,9.06,5.54,4.24,5.23,7.03,2.84,8.96,3.29,5.81
ATACGTAGGTTATCGGGTCATTCAGTTTGCGCAT,3.06,3.95,1.74,0.954,2.79,3.74,8.01,3.84,0.759,2.59
CAAACCAGGTCACGAAAGGTCAAAGTCGAATGAC,6.74,7.37,0.599,1.79,6.46,7.33,5.57,8.04,4.58,5.74
CCTCGGAGGACAACCGGAGGTCAGAGCTGCCAGA,-0.468,0.238,-0.802,-1.28,1.17,2.33,0.578,2.46,0.0885,2.98
GCTGCTAGGTCAACTGAAGGTCAGCTAAAGCTCG,5,4.47,-0.0557,-1.06,5.87,4.62,0.437,6.6,2.11,4.98
ACTAGGTGGTCAGCTGAGGTCACACACAATTCGG,1.21,3.02,0.296,0.306,1.93,5.62,1.01,4.73,0.58,3.78
TAGCATAGGTCATGCGGGCCAGTATAGTGTCGGC,1,2.48,0.261,-0.165,1.08,2.83,0.0553,3.38,-0.53,4.13
TTACCAAGGTGAAAGGTCGGTGATGCACGCCTTG,2.41,4.51,1.85,0.075,1.26,2.17,-0.356,3.77,-0.0129,2.65
CCTAGTTGGTCAAGGTCACACATGCTATAGGTAC,2.61,3.82,1.11,1.14,3.65,4.24,2.57,4.11,2.64,4.14
CCTTACGGGTCAAGGTTGTAGCACGGGTGGTACG,0.974,3.06,0.572,-0.462,1.93,2.61,-0.423,3.82,-0.14,3.86
ATCGAATGGTCGAGGTGAGTATAGAGAAAGGGAA,-0.483,0.658,1.03,0.73,0.372,-0.283,0.0857,0.0342,0.112,0.541
AGAATGAGGTTACCAAAGATCAGTGAAACGCTTG,4.06,3.2,1.32,0.399,0.652,1.56,0.0456,1.9,0.395,2.06
TGAATGACGTTAAAGATCAGGGAACGTGGCGTCG,-1.13,0.0329,0.97,0.284,-0.272,-0.444,-0.0558,-0.209,0.184,-0.171
